Screens (PubChem)
mIDH1 inhibitor – qHTS for Inhibitors of mutant isocitrate dehydrogenase 1 (IDH1): qHTS | actives 0.093% (n = 390,000) | Isocitrate dehydrogenase [NADP] cytoplasmic (Homo sapiens), O75874 | Potency, µM (titrated, usually from 76.6 µM), without a hit: at the highest dose activity change, negative = inhibition, hits mostly inhibitors | IDH1-R132H enzyme, NADPH consumption, diaphorase/resazurin fluorescence | AID 602179, 2012; further: on the % scale 0 is the no-effect control and ±100 the full control effect; nearly all actives have a fitted effect of over 65% in size
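IDH1-R132H (0.5 ug/mL dispensed) in pH 7.5 Tris buffer was preincubated 30 min with compound, then given a substrate mix of 0.016 mM NADPH and 2 mM alpha-KG for 80 min at room temperature; remaining NADPH was read by diaphorase/resazurin fluorescence.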
Glioma ERSR ind – qHTS for Inducers of the Endoplasmic Reticulum Stress Response (ERSR) in Human Glioma: qHTS. U87-MG GRP78 promoter luciferase reporter, 16 h. Potency, µM, without a hit: at the highest dose activation, most hits filed as activators. actives 0.02% (n = 420,000); further: series mostly up to about 76 µM; % of control where 0% means no effect; nearly all actives have a fitted effect of over 35% in size
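Stably transfected U87-MG glioma cells carrying a GRP78-based luciferase sensor; 16 h compound incubation. Luminescence end-point read 10 min after Bright-Glo addition at room temperature.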
TrxR1 substrate – qHTS Assay for Substrates of Mammalian Selenoprotein Thioredoxin Reductase 1 (TrxR1): qHTS | Thioredoxin reductase 1, cytoplasmic (Rattus norvegicus), O89049 | purified TrxR1 substrate turnover, NADPH consumption readout | Potency, µM (titrated, usually from 114 µM), inactives show at the highest dose activity change, negative = substrate turnover | actives 0.01% (n = 390,000) | AID 588456, 2011; further: on the % scale 0 is the no-effect control and ±100 the full control effect; nearly all actives have a fitted effect of over 50% in size
Target sequence (O89049 whole entry, looked up): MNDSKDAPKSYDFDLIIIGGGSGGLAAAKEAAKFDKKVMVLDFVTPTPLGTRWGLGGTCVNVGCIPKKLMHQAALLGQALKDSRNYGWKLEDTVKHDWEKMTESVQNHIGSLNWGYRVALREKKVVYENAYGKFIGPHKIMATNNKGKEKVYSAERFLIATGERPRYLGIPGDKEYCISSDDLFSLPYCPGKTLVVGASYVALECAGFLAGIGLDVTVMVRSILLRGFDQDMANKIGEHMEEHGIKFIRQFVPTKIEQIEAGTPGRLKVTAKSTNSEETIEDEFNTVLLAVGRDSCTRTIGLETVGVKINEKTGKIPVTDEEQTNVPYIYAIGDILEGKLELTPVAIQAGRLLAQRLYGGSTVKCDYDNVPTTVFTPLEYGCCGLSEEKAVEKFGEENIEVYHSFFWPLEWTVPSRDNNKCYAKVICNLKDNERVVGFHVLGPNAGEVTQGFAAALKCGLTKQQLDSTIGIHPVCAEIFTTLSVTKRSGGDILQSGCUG
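Rat TrxR1, dispensed at 90 nM, was prereduced with 400 uM NADPH (final) for 5 min at ~22 deg C, then incubated with compound 15 min before 400 uM selenite. A first-read NADPH fluorescence drop versus no-compound background flagged substrates.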
ALOX12 inh – Primary qHTS assay for inhibitors of human arachidonate 12S-lipoxygenase (ALOX12): Round 2; Potency, µM (highest dose often 108 µM), inactives show at the highest dose activity change, negative = inhibition, hits mostly inhibitors; actives 1.1% (n = 580,000); AID 1671190, 2021; Polyunsaturated fatty acid lipoxygenase ALOX12 (Homo sapiens), P18054; purified 12hLO, xylenol orange hydroperoxide absorbance; further: on the % scale 0 is the no-effect control and ±100 the full control effect
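Hydroperoxide product was detected by ferrous iron/xylenol orange as the 573 to 405 nm absorbance ratio. Arachidonic acid at 40 uM (final) was turned over for 30 min at room temperature by 150 nM human 12hLO, pH 7.0 Hepes buffer, after 15 min compound preincubation.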
Anesthetic bind – qHTS Assay for Identification of Novel General Anesthetics; Ferritin light chain (Equus caballus), P02791; apoferritin/1-aminoanthracene competitive binding, fluorescence; Potency, µM (doses to about 77.5 µM), for inactives: at the highest dose activity change, negative = displacement, usual class: inhibitors; actives 0.074% (n = 350,000); AID 485281, 2010; further: on the % scale 0 is the no-effect control and ±100 the full control effect; nearly all actives have a fitted effect of over 20% in size
Target sequence (P02791 2-175 limits assumed): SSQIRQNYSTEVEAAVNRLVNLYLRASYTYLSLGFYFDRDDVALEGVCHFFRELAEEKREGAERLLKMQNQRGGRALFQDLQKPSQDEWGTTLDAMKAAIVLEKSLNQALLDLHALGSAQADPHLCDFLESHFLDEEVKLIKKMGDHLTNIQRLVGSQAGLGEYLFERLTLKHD
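10 uM apoferritin + 50% sat. 1-AMA, PBS; cpd 10 min RT; Ex380/Em535 endpoint; normalized to free probe vs complex; 4-param Hill fit; propofol titration as pos. ctrl.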
TrxR1 inh – qHTS Assay for Inhibitors of Mammalian Selenoprotein Thioredoxin Reductase 1 (TrxR1): qHTS | recombinant rTrxR1, NADPH fluorescence consumption, selenite substrate | Potency, µM (titrated, usually from 114 µM), without a hit: top-dose activity change, negative = inhibition, most hits filed as inhibitors | AID 588453, 2011 | actives 1% (n = 390,000) | Thioredoxin reductase 1, cytoplasmic (Rattus norvegicus), O89049; further: on the % scale 0 is the no-effect control and ±100 the full control effect; nearly all actives have a fitted effect of over 65% in size
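Rat TrxR1 (90 nM in the dispensed reagent) was pre-reduced with 400 uM NADPH for 5 min at room temperature, then incubated with compound for 15 min. After 400 uM selenite was added, NADPH fluorescence (Ex 340/Em 450 nm) was followed for 8 min.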
An asterisk follows results filed as active; ? = inconclusive; / = no result shown; ! = not confirmed by another sample; [ ] = dose if it differs, or a comment. A selection: hits, their analogues and other compounds. The true share with any hit is near 1.7%. The call rests on the fitted dose curve; in most records, active means well fitted curve in the direction sought with a large enough effect; inconclusive means small, poorly fitted or top-dose-only effect, or another doubt; inactive means no such curve, though single readings can be large; an effect the other way counts as inactive or inconclusive. Potency means the concentration at half of the fitted maximal effect.

SMILES	mIDH1 inhibitor	Glioma ERSR ind	TrxR1 substrate	ALOX12 inh	Anesthetic bind	TrxR1 inh
NC(=S)Nc1ccc(Cl)c(Cl)c1	12%	-1%	5%	?	2%	19%
O=C(/C=C/c1ccco1)NC(=S)Nc1cc(-c2nc3ccccc3s2)ccc1Cl	4%	5%	-9%	?	40%	50µM*
CCOc1ccccc1NC(=O)Nc1ccc2c(c1)OCO2	-2%	10%	0%	-2%	-4%	7%
CCOC(=O)c1cc2c(=O)n3ccccc3nc2n(Cc2ccco2)c1=NC(=O)c1cccc(Br)c1	-9%	0%	18%[57.1 µM]	?	458%	4µM*
CC(=O)Nc1ccc(NC(=S)NC(=O)c2ccc(Cl)cc2)cc1	/	/	/	5.6µM*	/	/
CC(=O)Oc1ccc2nonc2c1OC(C)=O	/	-1%	20µM*	/	/	?
Cc1cccc(NC(=S)NCCC(c2ccccc2)c2ccccc2)c1	2%	-7%	1%	35µM*	68%	0%
O=C(OCn1ncc(Cl)c(Cl)c1=O)c1ccc(C(F)(F)F)cc1	-6%	-14%	-7%	-1%	-10%	18µM*
CC(=O)N1CCn2c3c(c4cc(C)ccc42)CCCC31 (centres undefined)	-1%	3%	5%[57.1 µM]	-12%	-9%	0%[57.1 µM]
CCn1nccc1C(=O)N1CCC2(CCC2OC)CC1 (centres undefined)	/	/	/	64%	/	/
O=C(N[C@@H]1CN(C(=O)Nc2ccc(F)cc2)CCC[C@H]1O)c1ccc(O)cc1	/	/	/	0%[176 µM]	/	/
Cn1nnnc1SCCNCc1ccc(OCc2ccc(Cl)cc2)cc1	7%	-2%	0%	?	28µM*	9%
COc1cccc(N2C(=O)CSC23C(=O)N(Cc2ccccc2)c2ccccc23)c1 (centres undefined)	-12%	-1%	0%	0%	?	22%
COc1cccc(CC(=O)N2CC(CNc3ccccc3)C3(C2)CN(c2ccccc2)C3)c1 (centres undefined)	/	/	/	56%	/	/
Cc1cc(C(=O)N2CCOC(Cc3cccc(C(F)(F)F)c3)C2)nn1C (centres undefined)	/	/	/	38%	/	/
CCOc1ccc(/C=C/c2nc(C#N)c(NCCN3CCOCC3)o2)cc1	/	/	/	0%	/	/
CCN1CCCn2c1nc1c2c(=O)n(C)c(=O)n1C	-1%	1%	18%	-4%	-4%	79µM*
c1cncc(CSc2nnc(-c3cccnc3)n2Cc2ccco2)c1	/	/	/	-8%	-10%	/
Cc1nc(NCCc2ccc(F)cc2)c2nnn(Cc3ccccc3)c2n1	-10%	-2%	5%	7%	-15%	30%
CCc1nnc(NC(=O)c2cc(-c3ccc(C)o3)nc3ccccc23)s1	-2%	-1%	-3%	6.3µM*	/	?
CCn1c(C)cc(C(=O)CSc2nc3cc(S(N)(=O)=O)ccc3n2C)c1C	/	/	/	6%	/	/
COc1ccccc1Nc1nc(-c2ccc3c(c2)CC(C)N3S(C)(=O)=O)cs1 (centres undefined)	/	/	/	40µM*	/	/
CC(=O)C1=C(C)NC(SCC(=O)c2ccccc2)=C(C#N)C1CC(C)C (centres undefined)	2%	-2%	-5%	7.9µM*	-22%	?
COCCN1CCCN(C(=O)c2ccc(F)c(F)c2)c2ccccc21	/	/	/	45µM*	/	/
N#Cc1ccccc1OCC(=O)Nc1nc(-c2ccccn2)cs1	-1%	1%	/	35µM*	/	/
SMILES	mIDH1 inhibitor	Glioma ERSR ind	TrxR1 substrate	ALOX12 inh	Anesthetic bind	TrxR1 inh
CCCCCNC(=O)c1cc(-c2ccc(OC)cc2)nc2ccccc12	/	/	/	32µM*	/	/
CCOC(=O)/C=C/C(=O)OCC(=O)NCc1ccccc1	15%	-2%	3%	3%	5%	25µM*
CCN(CC)CCN(C(=O)CCS(=O)(=O)c1ccccc1)c1nc2cc(C)cc(C)c2s1	3%	-11%	12%	?	-7%	14µM*
Cc1scc(C(=O)NCc2ccco2)c1-c1ccccc1	3%	-2%	-1%	?	?	14µM*
NC(=O)NCCC1=CCCCC1	7%	-5%	2%	-24%	?	25%
CC(=O)Nc1nc(CC(C)C)cc(-c2ccccc2)c1C#N	0%	-4%	-7%	0%	-1%	-15%
N#CCCC(C#N)Cn1c(=O)c2c(ncn2Cc2ccccc2)n(Cc2ccccc2)c1=O (centres undefined)	/	/	/	27%	/	/
COc1ccc(C2C=C(c3ccc(Br)cc3)Nc3nc(N4C(=O)CCC4=O)nn32)cc1 (centres undefined)	5%	-4%	31%	-16%	570%	?
CCOC(=O)c1cnc2ccc(OCC)cc2c1N1CCN(c2ccccc2OC)CC1	0%	-5%	-9%	/	-2%	-7%
C=CCN(CC=C)Cc1c(C)[nH]c2ccccc2c1=O	/	/	/	8%	/	/
N#Cc1cc([N+](=O)[O-])c(-n2nnc3ccccc32)c([N+](=O)[O-])c1	1%	-2%	-2%	/	-10%	16µM*
Cc1ccc(/C=C2\SC(=S)N(Cc3ccccc3)C2=O)o1	10%	0%	-2%	45µM*	-12%	-32%
CCn1nc(-c2ccc(C)cc2)nc2c(=O)n(C)c(=O)nc1-2	/	-10%	50µM*	/	/	?
O=C1c2ccccc2CN1C1CCN(Cc2cncs2)CC1	/	/	/	1%[6.33 µM]	/	/
CC(Nc1ccc(N2CCOCC2)cc1)c1nc2scc(-c3cccs3)c2c(=O)[nH]1 (centres undefined)	/	/	/	35µM*	/	/
O=C(C1=C(O)C(=O)N(CC2CCCO2)C1c1ccc(Cl)cc1Cl)c1ccco1 (centres undefined)	0%	-4%	-9%	40µM*	1%	-12%
